Experimental data from the supplement of paper PMC10338343.
± gives the standard deviation. Over roughly 8,200 sequences, “pre-steady-state target cleavage rate” has its median near 0.024; the highest 2% begin near 1.3. Only a selection was taken, and the highest values are over-represented in it overall.

System: MIWI (PIWIL1) piRISC loaded with L1MC piRNA (30 nt)
Test: pre-steady-state target cleavage rate (min^-1); MIWI and MILI are mouse PIWI proteins and EfPiwi is from a freshwater sponge; tags in brackets are library labels; higher = faster piRNA-guided slicing of the target
Details: guide: L1MC piRNA 5'p-UAACUAAAUACUAUGCAAGCUGUAGGUCCU
Description: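 Cleave-'n-Seq: a library of target RNAs (target site embedded in constant flanks, ACAGCATTCCGCGTTAGTGATATCCG... 5' flank; DNA-blocked outside the site) at 0.1 nM was incubated with 1 nM active mouse MILI or MIWI piRISC (synthetic 5'-monophosphorylated piRNA guide) with or without 500 nM mouse GTSF1 at 33 °C for 1 min to 16 h. Uncleaved targets were sequenced and normalised to non-target controls, and the pooled three trials were fitted to a burst-and-steady-state model to give the pre-steady-state cleavage rate (min^-1; k3 is constrained to at most 1e-4). Sequence is the target site only; target names encode pairing extent (gX:gY) and contiguous / 1-mismatch / 2-mismatch / bulge geometry. Fits with R² ≤ 0 are excluded.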

[1] = auxiliary factor: 500 nM mouse GTSF1
[2] = auxiliary factor: none (no GTSF1)

| Sequence | pre-steady-state target cleavage rate [1] | pre-steady-state target cleavage rate [2] |
| --- | --- | --- |
| UGGACGAUCAGCUUGCAUAGUAUUUAGUUA | 1.47 ± 0.071 | 0.0852 ± 0.016 |
| UCCUGGAUGUCCUUGCAUAGUAGUUAGUUA | 0.00603 ± 0.0046 | 0.00268 ± 0.0023 |
| UGGAGCUACAGCUUGCAUAGUAUUUAGUAA | 0.953 ± 0.06 | 0.0465 ± 0.0085 |
| UCGACCUACAGCUAGGAUAGUAUUUAGUUA | 1.29 ± 0.064 | 0.00874 ± 0.0021 |
| UGGACCUACAGCUUGCAUAGUAUGUAGUUA | 0.332 ± 0.041 | 0.0171 ± 0.0041 |
| AGGACCUACAGCAUGCAUACUAUUUAGUUA | 0.39 ± 0.023 | 0.0205 ± 0.0035 |
| UCCUGGAACAGCUUGCAUAGUAUUUUAGUUA | 0.875 ± 0.046 | 0.0159 ± 0.003 |
| UGGACCUACAGCUUGCGUAGUAUUUAGUUA | 1.79 ± 0.11 | 0.0538 ± 0.01 |
| UCCUCCUACAGCUUGCAUAGUAUUUUAGUUA | 1.04 ± 0.044 | 0.0227 ± 0.0055 |
| UCCACCUACAGCUACGAUAGUAUUUAGUUA | 0.121 ± 0.016 | – |
| UCCUGGUACAGCUUGCAUAGUAUUUAGCUA | 0.00692 ± 0.0039 | – |
| AGGUGCUACAGCUUGCAUAGUAUUUAGUUA | 1.23 ± 0.064 | 0.0832 ± 0.016 |
| UCCUGGAUGAGCUUGCAUAGUAUUUAGUGA | 0.703 ± 0.047 | 0.0519 ± 0.0094 |
| UCCUGGAUCAGCAUGCAUAGUAUUUACAAA | 0.156 ± 0.034 | – |
| UCCUGGAUGUGCUUGCAUAGUAUUUAGAUA | 0.118 ± 0.023 | 0.0188 ± 0.0067 |
| UCCUGCUACAGCUUGCAUAGUCUUUAGUUA | 0.279 ± 0.034 | 0.0195 ± 0.0047 |
| UCCUGGUACAGCUUGCAUAGUGAUUUAGUUA | 0.0476 ± 0.011 | 0.00639 ± 0.0029 |
| UCCACCUACAGCUUGCAUUCAAUUUAGUUA | 0.0179 ± 0.0084 | – |
| UCGACCUACAGCUUGGAUAGUAUUUAGUAA | 0.859 ± 0.043 | 0.0299 ± 0.0054 |
| UGGACCUACAGCUUGCUAUGUAUUUAGUUA | 0.115 ± 0.016 | 0.00588 ± 0.001 |
| UCCUGGAUGUCCUUGCUAUGUAUUUAGUAA | 0.00637 ± 0.0038 | – |
| UCCUGGAUCAGCUUGCAUAGUAUUUAGUUU [g2:g22:cont:t1U] | 1.54 ± 0.089 | 0.0667 ± 0.016 |

| Sequence | pre-steady-state target cleavage rate [1] | pre-steady-state target cleavage rate [2] |
| --- | --- | --- |
| UGGACCUACAGCUUGCAUAGCAUUUAGUUA | 0.379 ± 0.025 | 0.0275 ± 0.0061 |
| UCCUGGAUGAGCUUGCUUAGUAUUUACUUA | 0.254 ± 0.042 | 0.0202 ± 0.005 |
| UCCUGGUACAGCUUGCAUAGUUUUUAGUAA | 0.177 ± 0.037 | 0.0195 ± 0.0054 |
| UCCUGCUACAGCUUGCAUAGUAUAUUGUUA | 0.377 ± 0.037 | 0.0123 ± 0.0026 |
| UGCUCCUACAGCUUGCAUAGUAUUUAGAAA | 0.429 ± 0.033 | 0.00714 ± 0.0022 |
| UCCUGGAUGACGCUUGCAUAGUAUUUAGUUA | 0.911 ± 0.059 | 0.0648 ± 0.0085 |
| UCCUCCUACCGCUUGCAUAGUAUUUAGUUA | 1.34 ± 0.062 | 0.0565 ± 0.0099 |
| UGGACCAACAGCUUGCAAAGUAUUUAGUUA | 1.38 ± 0.062 | 0.0368 ± 0.0072 |
| UCCUGGAACAGCUUGCAUAGUAUUCUAGUUA | 0.285 ± 0.041 | 0.0119 ± 0.0031 |
| AGGUCCUACAGCUUGCAAAGUAUUUAGUUA | 1.35 ± 0.043 | 0.0532 ± 0.01 |
| UCCUCCUUACAGCUUGCAUAGUAUUUAGUUA | 1.3 ± 0.052 | 0.0583 ± 0.011 |
| UCCUCCUACACCUUGCAUAGAAUUUAGUUA | 0.341 ± 0.082 | 0.00682 ± 0.0023 |
| AGGACCUACAGCUUGACAUAGUAUUUAGUUA | 1.07 ± 0.093 | 0.0105 ± 0.0047 |
| UGGACCUAGAGCUUGCAUAGUAUUUAGAAA | 0.296 ± 0.034 | 0.0101 ± 0.0034 |
| UGGACCUGACAGCUUGCAUAGUAUUUAGUUA | 1.56 ± 0.12 | 0.0824 ± 0.017 |
| AGGACCUACAGCUUGGAUAGUAUUUUGUUA | 1.05 ± 0.077 | 0.0416 ± 0.0083 |
| UCCUGCUACAGCAUGGAUAGUAUUUAGUUA | 1.13 ± 0.15 | 0.015 ± 0.0025 |
| UCCUCCUACAGCUGUGCAUAGUAUUUAGUUA | 1.18 ± 0.064 | 0.0204 ± 0.0047 |
| UGGACACUACAGCUUGCAUAGUAUUUAGUUA | 1.04 ± 0.063 | 0.0643 ± 0.0081 |
| UCCUGGUACAGCUUGCAUAGUAUUCUAGUUA | 0.442 ± 0.092 | 0.00651 ± 0.0028 |
| UCCUGGUACACCUAGCAUAGUAUUUAGUUA | 0.278 ± 0.063 | 0.00414 ± 0.0028 |
| UGGAGGAACAGCUUGCAUAGUAUUUAGUUA | 1.26 ± 0.049 | 0.0795 ± 0.015 |

| Sequence | pre-steady-state target cleavage rate [1] | pre-steady-state target cleavage rate [2] |
| --- | --- | --- |
| AGGACCUUCAGCUUGGAUAGUAUUUAGUUA | 1.48 ± 0.052 | 0.0657 ± 0.012 |
| AGGACCUACAGCAAGCAUAGUAUUUAGUUA | 1.2 ± 0.069 | 0.0105 ± 0.0035 |
| UGGAUCCUACAGCUUGCAUAGUAUUUAGUUA | 1.37 ± 0.071 | 0.0869 ± 0.014 |
| UCGACCUUCAGCUUGCAUAGUAUUUAGUAA | 1.05 ± 0.065 | 0.043 ± 0.011 |
| UCCUGCUACAGCUAGCAUAGUAUUUACAAA | 0.234 ± 0.049 | – |
| AGGACCUACAGCUUGCAUAUUAUUUAGUUA | 1.23 ± 0.074 | 0.0773 ± 0.017 |
| UCCUGGAUGUGCUUGCAUAGUAUUCUAGUUA | 0.211 ± 0.037 | 0.0155 ± 0.0049 |
| UGGACCUACAGCUUGCAGUAGUAUUUAGUUA | 0.00477 ± 0.0038 | – |
| UCCUGGUACUGCUUGCAUAGUAAUUAGUUA | 0.313 ± 0.047 | 0.0127 ± 0.0034 |
| UGGACCGUACAGCUUGCAUAGUAUUUAGUUA | 1.24 ± 0.06 | 0.064 ± 0.0096 |
| UGGAGCUACUGCUUGCAUAGUAUUUAGUUA | 1.09 ± 0.055 | 0.0621 ± 0.0085 |
| UGGAGCUACAGCUUGCAUUGUAUUUAGUUA | 0.934 ± 0.038 | 0.0337 ± 0.0068 |
| UCCUGCAACAGCUUGCAUAGUAUAUAGUUA | 0.844 ± 0.063 | 0.0237 ± 0.0057 |
| UCCUGGAACAGCUUGCAUAGUAUUAUCUUA | 0.141 ± 0.028 | 0.00408 ± 0.0029 |
| AGGACCUACAGCUUGCAUAGUAUUUAGUUU [g2:g30:cont:t1U] | 1.64 ± 0.079 | 0.165 ± 0.036 |
| UCCUGCUACAGCUUGCAUAGAUUUUAGAAA | 0.00439 ± 0.0033 | – |
| UGGACCUACAGCUCGCAUAGUAUUUAGUUA | 1.54 ± 0.096 | 0.0604 ± 0.0083 |
| UCGACCUGACAGCUUGCAUAGUAUUUAGUUA | 1.25 ± 0.057 | 0.0632 ± 0.011 |
| UCCUGCUACAGCUUGCAUAUUAUUUAGUUA | 1.31 ± 0.066 | 0.0449 ± 0.0088 |
| UGGACCUACAGCUUGUCAUAGUAUUUAGUUA | 0.706 ± 0.1 | 0.00373 ± 0.0033 |
| UCCUGCUUCAGCUUGCAUAGUAUUUAGUAA | 0.537 ± 0.036 | 0.0275 ± 0.0068 |
| UCGACCUACAGCUUGCAUAGUAUUUUAGUUA | 1.21 ± 0.053 | 0.0302 ± 0.0073 |

| Sequence | pre-steady-state target cleavage rate [1] | pre-steady-state target cleavage rate [2] |
| --- | --- | --- |
| UCCUCCUACAGCUUGCAUAGUAUUUAGUUA [g2:g26:cont:t1A] | 1.32 ± 0.052 | 0.0816 ± 0.015 |
| UCCUGCUACAGCUUGCAAAGUAUUUAGUUA | 0.619 ± 0.037 | 0.03 ± 0.0055 |
| AGGACCUACAGGAAGCAUAGUAUUUAGUUA | 0.977 ± 0.08 | 0.0104 ± 0.0029 |
| UGGACCUACAGCUUGCUUACUAUUUAGUUA | 0.493 ± 0.031 | 0.0127 ± 0.0038 |
| AGGACCUACAGCUUGCAUAGUAUUUAGUUC [g2:g30:cont:t1C] | 0.664 ± 0.055 | 0.0568 ± 0.01 |
| UCGACCUACAGCAUGCAUAGUAUUUAGAUA | 0.538 ± 0.041 | 0.0119 ± 0.004 |
| UCCACCUACAGCUUGCAUAGUAUUUAGGUA | 0.3 ± 0.054 | 0.00404 ± 0.0029 |
| AGGACCUACAGCUUGCAUAGUAUUUAGUUG [g2:g30:cont:t1G] | 0.455 ± 0.046 | 0.0773 ± 0.018 |
| UGGACCUACAGCUUGCAUAGUAUUUAGUAA | 1.11 ± 0.064 | 0.0627 ± 0.014 |
| UCCUCCACAGCUUGCAUAGUAUUUAGUUA | 0.736 ± 0.027 | 0.0534 ± 0.011 |
| AGGACCUACAGCUUGCAUAGUAUAAAGAAA | 0.434 ± 0.077 | – |
| UCCUGCUACAGCUUGCAUAGUAUUUAGUCUA | 0.156 ± 0.025 | 0.00747 ± 0.0028 |
| UCGACCUACAGCUUGCAUAGUAUUUAGUUG [g2:g28:cont:t1G] | 0.569 ± 0.04 | 0.0703 ± 0.013 |
| AGGACCUACUGCAUGCAUAGUAUUUAGUUA | 1.3 ± 0.06 | 0.0566 ± 0.01 |
| UCCUGGAACAGCUUGUAUAGUAUUUAGUUA | 1.37 ± 0.056 | 0.0564 ± 0.012 |
| UCCACCUACAGACUUGCAUAGUAUUUAGUUA | 0.606 ± 0.06 | 0.0272 ± 0.0043 |
| UCCUGGAUGACUUGCAUAGUAUUUAGUUA | 0.412 ± 0.03 | 0.0206 ± 0.0053 |
| UCCUGGUACAGCUUGCCAUAGUAUUUAGUUA | 0.0951 ± 0.024 | – |
| UCCUGCUACAGCUUGCAAAGUAUUUAGAAA | 0.319 ± 0.043 | 0.00338 ± 0.0032 |
| UCCUGCUACAGCUUGCAUACAAUUUAGUAA | 0.0165 ± 0.008 | – |
